High-throughput results (PubChem)
This is a sample that favours compounds with a hit; in the whole collection about 1.2% have one here.
PLCg1 inh – PLC-gamma1 enzyme inhibitors, primary screen, biochemical, fluorescence, purified enzyme. 370,000 compounds, 0.84% hits. AID 720700, 2013. inhibition, % at 12.2 µM. fluorogenic substrate. 1-phosphatidylinositol 4,5-bisphosphate phosphodiesterase gamma-1 (Homo sapiens), P19174
PLCb3 inh – human PLC-beta3 inhibitors, primary screen, biochemical, fluorescence; Purified PLC-beta3, fluorogenic substrate; inhibition, % at 12.2 µM; 370,000 compounds, 0.18% hits; in the data active = inhibition above about 11%;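 note: 0% = median of compound wells on plate and 100% = full blocker control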
GC-B act – human GC-B receptor activators, primary screen, HEK293 GC-B cells, cGMP TR-FRET, EC30 CNP. 370,000 compounds, 0.11% hits. 0% at EC30 CNP, 100% saturating CNP. Atrial natriuretic peptide receptor 2 (Homo sapiens), P20594. activation, % at 10 µM;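 active = activation at 10 µM reaching about 35% in either raw or pattern-adjusted values, limit read from the data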
NPR1 activator – GC-A stimulated cGMP production enhancers – HEK293 GC-A cells, cGMP TR-FRET, EC30 ANP, primary screen. Atrial natriuretic peptide receptor 1 (Homo sapiens), P16066. 0% at EC30 ANP, 100% saturating ANP. activation, % at 10 µM. 370,000 compounds, 0.14% hits; in the data active = activation above about 40%
PLCgamma1 ctr – PLC-gamma1 enzyme inhibitors, counter-screen for PLC-beta3 inhibitor project, biochemical, fluorescence; shares compounds with PLCg1 inh; purified PLC-gamma1, fluorogenic substrate; inhibition, % at 12.3 µM; 3,300 compounds, 3.1% hits
PLCb3 confirm – PLC-beta3 inhibitor confirmation, biochemical, fluorescence, purified enzyme; 3,300 compounds, 1% hits; fluorogenic substrate fluorescence; inhibition, % at 12.3 µM; AID 743261, 2014; shares compounds with PLCg1 inh; in the data active = inhibition above about 11%
* = called active by the depositor; . = no result shown. Cut-off read from the data, not from the text of the source, unless noted: active = inhibition above about 9.5%; inactive = the rest.

SMILES	PLCg1 inh	PLCb3 inh	GC-B act	NPR1 activator	PLCgamma1 ctr	PLCb3 confirm
COc1ccccc1NC(=S)N(CCCN1CCOCC1)Cc1cn(C)c2ccccc12	0	-1	-2	-7	.	.
O=C(O)CCC(=O)c1ccc(-c2ccccc2)cc1	-3	-1	0	4	.	.
FC(F)(F)c1cc(-c2cccs2)n[nH]1	0	-1	-2	4	.	.
Cc1ccc(-c2ccc(/C=N/NC(=S)Nc3ccccc3)o2)cc1[N+](=O)[O-]	9.7*	-1	2	2	-13	-14
CN(c1ccccc1)S(=O)(=O)c1ccc(NC(=S)NC(=O)C2CC2)cc1	10*	6	0	0	6	5
COC(=O)C1=C(C(=O)OC)C(c2cc(Br)ccc2O)c2sc(=O)[nH]c2S1 (stereo not drawn)	-8	-13	-2	-5	.	.
COc1ccc(CCC(=O)NCc2ccccc2Cl)cc1OC	1	-1	0	2	.	.
Cc1ccc(CC(=O)N2CCN(S(=O)(=O)c3ccccc3)CC2)cc1C	4	-2	0	-1	.	.
Cc1cccc(NC2=C(Cl)C(=O)OC2OC(C)C)c1 (stereo not drawn)	10*	7	0	2	6	1
COC(=O)c1sccc1NC(=O)CN(C)NS(=O)(=O)c1ccc(F)cc1	12*	4	-3	-2	-6	0
Cc1cc(C)cc(NC(=O)N2CCc3ccccc3C2)c1	4	0	-3	-1	.	.
Cc1[nH]c(=O)c(S(=O)(=O)c2ccccc2)c(C)c1Cl	-7	-13	7	11	.	.
O=C(NCCc1ccccn1)c1cccc(S(=O)(=O)N2CCCCCC2)c1	15*	14*	3	-5	0	1
Cc1cccc(OCC(=O)OCC(=O)N2CCN(C(=O)c3ccco3)CC2)c1C	7	-3	-4	0	.	.
O=C(CCc1ccccc1)N[C@H]1[C@@H](OC(=O)c2cnccn2)CCC[C@@]12C(=O)N(Cc1ccccc1)c1ccccc12	12*	3	-15	-4	14*	8
CC(=O)N1CCC(C(=O)Nc2ccc(S(=O)(=O)N3CCCC(C)C3)cc2)CC1 (stereo not drawn)	-2	0	0	1	.	.
C/C=C/C(=O)OCC(=O)Nc1ccccc1Br	9.6*	0	1	1	-6	-1
CCCCCC(=O)NC(=S)Nc1ccc(Cl)cn1	10*	1	5	3	-5	-5
Cc1cc(-c2nnc(SCc3ccccn3)o2)no1	14*	11*	-3	4	-4	-1
Cc1onc(CO)c1C(=O)Nc1nccs1	-1	-4	3	2	.	.
O=C(O)CC(NC(=O)C12CC3CC(CC(C3)C1)C2)c1cc([N+](=O)[O-])ccc1Cl (stereo not drawn)	13*	6	5	5	-5	-4
O=C(Cn1c(NCCO)nc2ccccc21)c1ccccc1	-1	1	-1	-4	.	.
C[C@H](CO)N1C[C@H](C)[C@@H](CN(C)C(=O)c2ccccc2)OCc2cn(nn2)CCCC1=O	4	11*	3	3	1	5
Cc1ccc(C(=O)NC2CCN(CCCC(=O)c3ccc(F)cc3)CC2)cc1	1	-11	-8	7	.	.
COc1ccc(-c2c(C)nn3c(C(F)(F)F)cc(C)nc23)cc1	7	-7	4	1	.	.
SMILES	PLCg1 inh	PLCb3 inh	GC-B act	NPR1 activator	PLCgamma1 ctr	PLCb3 confirm
Cc1ccc(-c2c(C(=O)c3ccccc3)[nH]c(N)c2C(=O)NCCc2c[nH]c3ccccc23)cc1	-9	-3	1	-10	.	.
O=C(COC(=O)c1ccccc1C(=O)OCC(=O)NCCc1c[nH]c2ccccc12)NCCc1c[nH]c2ccccc12	9.9*	5	-3	-5	9.6*	3
COc1cc(/C=N/NC(=O)CCN2CCN(C(c3ccccc3)c3ccccc3)CC2)ccc1O	4	-1	-19	-13	.	.
COC(=O)c1sc(N)c(C(=O)OC)c1CSc1nnnn1C	9.9*	0	14	6	-3	2
CCC(C)Nc1nc2c(c(=O)[nH]c(=O)n2C)n1CCC(C)C (stereo not drawn)	10*	11*	-8	4	0	7
CCC1CCCCN1CCCNC(=O)c1cn(C)c2ccc(S(=O)(=O)N(C)C3CCCCC3)cc2c1=O (stereo not drawn)	12*	-9	-9	-2	-6	1
COc1ccccc1C(=O)N1CCC2CCNC2C1 (stereo not drawn)	2	-1	1	4	.	.
Cc1cc(-n2c(C)cc(C(=O)CSc3nnc4sc5ccccc5n34)c2C)no1	4	11*	-13	-17	-5	-3
CCCO/N=C1/C(=O)N(c2ccccc2)c2ccccc21	2	2	-4	0	.	.
CC1=CC2=NC(=O)/C(=C\c3ccc(OC(=O)c4ccco4)cc3)C(=N)N2O1	9	12*	-4	-5	-2	0
CC(C)CC(NC(=O)C1CCCN1C(=O)OC(C)(C)C)C(=O)NCC(N)=O (stereo not drawn)	7	14*	3	2	-2	2
COc1cccc(C(=O)NCCN2CCN(c3ccc(Cl)cc3)CC2)c1	9.9*	7	-4	-1	-6	-8
COc1ccc(-c2nc(C#N)c(N3CCC(C(N)=O)CC3)o2)cc1	-62	-78	0	0	.	.
CN(C)CCC1c2ccc(Cl)cc2CCc2cccnc21 (stereo not drawn) (tested in a mixture with another compound)	-4	-6	-15	-47	.	.
CN1CCN(c2nc3c(c(=O)[nH]c(=O)n3C)n2CC(N)=O)CC1	14*	8	5	2	-5	-2
Cn1c(SC/C=C/c2ccccc2)nnc1-c1ccco1	0	0	-9	-2	.	.
CCCOC(=O)c1ccc(Oc2c(-c3ccc(OCC)cc3O)n[nH]c2C)cc1	2	1	6	-3	.	.
CCNS(=O)(=O)c1ccc(C)c(-n2cnnn2)c1C	6	3	-3	1	.	.
CC12CCC(O)CC1=CCC1C2CCC2(C)C1CCC21CCC(=O)O1 (stereo not drawn)	0	-1	-1	0	.	.
COC(=O)c1cn(C)c2ccc(S(=O)(=O)N(C)C3CCCCC3)cc2c1=O	11*	8	-3	-1	1	2
COn1c(=O)c(=O)n(O)c2ccccc21	4	3	3	-1	.	.
CCc1cccc2c(N=O)c(O)[nH]c12	11*	1	1	0	-2	1
